Among all 360,000 compounds or so, about 2,000 (0.56%) were called active. The list comes from a sample in which actives are over-represented; it also holds similar structures and randomly drawn compounds. Values without a mark were called inactive.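 How the source made its calls: active means activation above the average of all compounds screened plus 3 SD, cutoff fixed separately per campaign (cut at about 7.5% in these data); inactive means the rest.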
Assay: FXN promoter activators, primary screen, cell-based, luciferase luminescence, HEK293 lucGAA850 (AID 540364);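 further: 0% = DMSO wells and 100% = 10 µM SAHA wells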
Settings: HEK293 lucGAA850 FXN promoter luciferase reporter, 24 h; at 6 µM; hits give high values; percent of 10 µM SAHA response

| SMILES | activation |
| --- | --- |
| COCc1cc(=O)oc2cc(NS(=O)(=O)c3ccc(C)cc3)ccc12 | 0.66% |
| Cc1ccc(-c2c3c(=O)n(C)c(=O)n(C)c3cn2-c2ccccc2O)cc1 | -0.62% |
| CCOC(=O)c1cc2cc(C)ccc2[nH]1 | 7.85% (active) |
| Cn1cc(S(=O)(=O)NC(c2ccccc2)c2ccccc2)c(=O)n(C)c1=O | -1.45% |
| COc1ccc(-c2cc(NC(C)=O)c3ncc(-c4cc(OC)c(OC)c(OC)c4)n3c2)cn1 | -2.13% |
| CCc1ccc(N(C(=O)c2csnn2)C(C(=O)NC2CCCCC2)c2ccncc2)cc1 (centres undefined) | 8.57% (active) |
| Cc1nc(SCc2ccc(F)cc2)c([N+](=O)[O-])[nH]1 | 0.83% |
| Cc1nc(-c2ccc(F)cc2)c(CC(=O)Nc2cccc(S(=O)(=O)N3CCOCC3)c2)s1 | -0.93% |
| Cc1ccccc1-n1c(C)cc(/C=N/NC(=O)c2ccc(CN3CCOCC3)cc2)c1C | 0.54% |
| Fc1ccccc1/C=N/Nc1cc(N2CCCCC2)ncn1 | 8.75% (active) |
| O=C(CSc1nc2[nH]c(=O)[nH]c(=O)c2s1)Nc1cccc(F)c1 | -0.65% |
| COc1ccc(/C=C/C(=O)c2c(O)cc(OC)cc2OC)cc1 | 1.23% |
| CC1(C(=O)NS(=O)(=O)c2ccccc2Cl)CCN1C(=O)c1cccc(F)c1 (centres undefined) | 1.46% |
| CCOC(=O)C1=C(CC)Nc2ccccc2N=C1NC(=O)c1cccc(S(=O)(=O)N2CCCC2)c1 | -2.08% |
| CC[C@]1(C(=O)OC)[C@H]2C(=O)N(Cc3ccccc3)C(=O)[C@H]2[C@H]2CN=C(SCc3ccc(C#N)cc3)N21 | 13.3% (active) |
| CCN(C(=O)COC(=O)C1CCN(S(=O)(=O)c2ccc(C)c(C)c2)CC1)C1CCS(=O)(=O)C1 (centres undefined) | 0.06% |
| CCOc1ccc(CCNC(=O)C2CCN(c3ccc(N4CCOCC4)nn3)CC2)cc1OCC | 2.52% |
| CCOC(=O)C1=C(O)/C(=C/c2ccc(OCC(=O)Nc3ccc(C)cc3)cc2)N=C1C | -1.6% |
| CCCC1NC(=O)NC(C)=C1C(=O)OCC (centres undefined) | 0.3% |
| COC(=O)c1ccc(CSc2nc3ccccc3c(=O)n2-c2cccc(OC)c2)o1 | 10.1% (active) |
| CN(C(=O)c1cccc(NC(=O)Cc2ccc(NC(=O)C3CCCN(C(=O)C4CC4)C3)cc2)c1)C1CC1 (centres undefined) | 0.38% |
| O=C(Nc1nnc(S(=O)(=O)N2CCCCCC2)s1)c1cccc(Br)c1 | 11% (active) |
| CCOC(=O)C1CCN(c2ncnc3c2c(-c2ccccc2)cn3-c2ccc(C)cc2)CC1 | 0.35% |

| SMILES | activation |
| --- | --- |
| COc1ccc(CCNCC(O)Cn2ccc3ccccc32)cc1OC (centres undefined) | 0.29% |
| COC(=O)[C@]1(Cc2ccccc2)N[C@H](CN(C)S(=O)(=O)c2ccc(OC(F)(F)F)cc2)[C@@H]2C(=O)N(Cc3ccccc3)C(=O)[C@@H]21 | -3.69% |
| CC[C@]1(C(=O)OC)[C@H]2C(=O)N(Cc3ccccc3)C(=O)[C@H]2[C@H]2CN=C(SCc3ccccc3)N21 | 15.5% (active) |
| COc1ccccc1N1CCN(C(=O)C(=O)N/N=C/c2ccccc2F)CC1 | -1.01% |
| O=C1CC(c2c(F)cccc2Cl)C(n2cncn2)C(O)=C1C1NCCc2ccccc21 (centres undefined) | -1.97% |
| Cc1ccc(Sc2ccc(NC(=O)c3ccc(F)cc3)cc2C#N)cc1 | -1.85% |
| CC1CCc2sc3nc(N4CCN(CCO)CC4)n4ncnc4c3c2C1 (centres undefined) | 7.88% (active) |
| Cc1ccc(S(=O)(=O)N(C)C)cc1NC(=O)C(C)OC(=O)c1ccc2ccccc2n1 (centres undefined) | 0.74% |
| Fc1ccc2nc(N3CCCCC3)sc2c1 | 8.32% (active) |
| C/C(Cc1ccccc1)=N\NC(=O)CNC(=O)c1ccc2c(c1)OCCO2 | -1.21% |
| CCc1ccc2nc3sc(C(=O)Nc4nnc(CC)s4)c(N)c3cc2c1 | 3.44% |
| CCOC(=O)c1c(C)oc2cc(Br)c(OCC(N)=O)cc12 | -1.34% |
| Cc1ccc(CN(C(=O)c2sc3ccccc3c2Cl)C2CCS(=O)(=O)C2)cc1 (centres undefined) | 1.1% |
| CC(Oc1ccccc1)C(=O)NN1Cc2ccccc2C1=N (centres undefined) | 2.03% |
| Cn1nnnc1SCc1cc(=O)[nH]c2ccccc12 | 0.27% |
| C[C@H](CO)N1C[C@H](C)[C@@H](CN(C)C(=O)c2cccc(F)c2)Oc2cc(-c3cncnc3)ccc2S1(=O)=O | 0.78% |
| COc1cc(C=NC2CCCCC2)ccc1O | -0.66% |
| CC(=O)c1ccc(N2CCN(C(=O)C3CCN(S(=O)(=O)c4ccc5c(c4)CC(C)N5C(=O)C4CC4)CC3)CC2)cc1 (centres undefined) | 1.92% |
| Cn1c(=O)cc(OCCCC(=O)N2CCN(c3ccccn3)CC2)c2ccccc21 | -3.01% |
| CCOC(=O)c1ccc(-c2ccc3ncnc(N(C)Cc4sccc4C)c3c2)o1 | 4.4% |
| CC(C)[C@H](NC(=O)c1ccc(F)cc1)C(=O)OCC(=O)NC(=O)c1cccn1C | 0.53% |
| COc1ccc(CNC(=O)c2ccc(-c3cccnc3)c3ccoc23)cc1OC | 1.42% |
| CCOc1ccc(N2C(=O)/C(=C/c3ccc(C)o3)N(C)C2=S)cc1 | 4.15% |

| SMILES | activation |
| --- | --- |
| CCCN(CCC)CCNC(=O)c1cc2c(C)nc3ccccc3c2o1 | -0.61% |
| Oc1cccc2cc(-c3ccncc3)cnc12 | 2.66% |
| CCCCn1c(SCC(=O)NCCc2ccc(OC)c(OC)c2)nc2c1c(=O)n(C)c(=O)n2C | 7.97% (active) |
| COc1ccc(-c2csc(Nc3cccc(C)n3)n2)cc1OC | 0.8% |
| COc1ccccc1C1=CC(=O)CCC1 | -2.28% |
| Nc1ccc(C(=O)Nc2ccccc2N)cc1 | 13.5% (active) |
| COc1ccc(CN2CCCC(C(=O)c3ccc(Cl)cc3)C2)cc1Cn1cncn1 (centres undefined) | 1.04% |
| Cc1ccc(N=C2SCCCN2C(=O)c2cccc(N3C(=O)CCC3=O)c2)cc1Cl | -0.64% |
| Nn1cnnc1N/N=C/c1cc([N+](=O)[O-])c(Cl)cc1Cl | -1.71% |
| CC(=O)c1ccc(NC(=O)CCc2nnc3ccc(NCc4ccco4)nn23)cc1 | 3.69% |
| O=C1CCN(C(=O)Nc2ccccc2)N1 | -0.46% |
| CC(=O)N1c2ccc(S(=O)(=O)N3CCCC(C(=O)Nc4cccc(F)c4)C3)cc2CC1C (centres undefined) | 1.26% |
| COc1cccc(CNS(=O)(=O)c2cc3c(cc2C)n(C)c(=O)c(=O)n3C)c1 | -0.74% |
| CCCCNC(=O)N(O)C1N(/N=C/c2ccc(N(C)C)cc2)C(=S)SC1(C)C (centres undefined) | 1.55% |
| CCC(C)N1C(=S)SC(C)(C)C1N(O)C(=O)NC1CCCCC1 (centres undefined) | 0.24% |
| CC1=C(C(=O)N2CCOCC2)CC(CC(=O)NCc2cccc3ccccc23)C(=O)N1CCC1=CCCCC1 (centres undefined) | -1.16% |
| Cc1ccc(-n2c(C)cc(/C=C(\C#N)C(=O)NCC3CCCO3)c2C)cc1 (centres undefined) | 8.72% (active) |
| CC1(Cc2cccc(C#N)c2)C(=O)Nc2ccc(-c3cccc(C(F)(F)F)c3)cc21 (centres undefined) | 11.2% (active) |
| c1ccc(-c2cc(-c3ccccc3)[nH]n2)cc1 | 10.4% (active) |
| CC/C(=C(/c1ccccc1)c1ccc(OCC[N+](C)(C)C)cc1)c1ccccc1 | -0.77% |
| NC(c1csc(NC(=O)Nc2ccccc2Oc2ccccc2)n1)c1ccccc1Cl (centres undefined) | -1.81% |
| Cn1c(CCN2CCCCCC2)nc2cc(NC(=O)Nc3ccccc3)ccc21 | 10.5% (active) |
| CSc1nc2c(c(=O)[nH]1)C(c1cccc(Cl)c1Cl)CC(=O)N2 (centres undefined) | -1.23% |

| SMILES | activation |
| --- | --- |
| COc1ccc(C#Cc2c(-c3ccc(OC)cc3)oc3ccc(-c4ccc5c(c4)OCO5)cc23)cc1 | 0.99% |
| COc1ccc(NC(=O)CSc2ccc(-c3ccco3)nn2)c(OC)c1 | 0.41% |
| COC(=O)[C@@]1(C)[C@H]2C(=O)N(Cc3ccccc3)C(=O)[C@H]2[C@H]2CN=C(SCC3CC3)N21 | 15.7% (active) |
| O=C(NC1CCCC1)c1cc(-c2ccccc2)on1 | 8.61% (active) |
| CCOC(=O)[C@@H]1[C@H]2COc3ccc(Br)cc3[C@H]2N2C(=O)N(c3ccc(C)cc3)C(=O)[C@@]12C | 0.65% |
| O=C(NCCN1CCOCC1)c1ccccc1N1C(=O)[C@@H]2Cc3c([nH]c4ccccc34)C(c3cccc(Cl)c3)N2C1=O (some centres undefined) | -10.6% |
| Cc1nn(-c2ccccc2)c(C)c1/C=N/NC(=O)CSc1nc2ccccc2c(=O)n1-c1ccccc1 | 0.81% |
| COc1ccc(/C=C/C(=O)Nc2ccc(C)cc2)cc1S(=O)(=O)N1CCOCC1 | -0.63% |
| COc1ccc(Br)cc1S(=O)(=O)N1CCN=C1C | 2.93% |
| O=S(=O)(c1ccc(Sc2nnc3ccccn23)nc1)N1CCOCC1 | -1.38% |
| CCOc1cc(/C=N/Nc2cc(C)nc3ccc(C)cc23)ccc1O | -0.68% |
| CC[C@]1(C(=O)OC)[C@H]2C(=O)N(C)C(=O)[C@H]2[C@H]2CN(C)C(=NCc3ccccc3)N21 | -0.41% |
| Cc1ccc(NC(=O)c2ccc(Oc3ncccn3)cc2)cc1 | 3.47% |
| Cc1ccc(OCCCCc2c(C)n[nH]c2C)cc1 | 0.87% |
| O=C(O)c1ccccc1N=N/C(=N/Nc1cc(S(=O)(=O)O)ccc1O)c1ccccc1 | -1.25% |
| COc1ccc(C)cc1NC(=O)CSc1nc(SC)ns1 | -0.57% |
| CC[C@]12c3[nH]c4ccc(Cl)cc4c3CCN1C(=O)[C@@H](CC(=O)NCCCOC)C[C@@H]2C(=O)N1CCN(C(=O)C2CC2)CC1 | -1.48% |
| Cc1cc(NC(=O)Nc2ccccc2[N+](=O)[O-])no1 | 3.8% |
| Cc1cc(C)c2c(-n3cccc3)c(C(=O)NNS(=O)(=O)c3ccc(F)cc3)sc2n1 | -0.88% |
| Oc1ccccc1-c1cc(-c2ccc(Cl)cc2)n[nH]1 | 8.31% (active) |

— PubChem BioAssay AID540364 (The Scripps Research Institute Molecular Screening Center, 2011)
